# Reference: PubChem BioAssay (NCI)
# About 83,000 compounds went through this panel and 20% of them were active in at least one assay; those are over-represented in the sample as a whole.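 Results are percent growth after 48 hours of single-concentration exposure. 100 means growth as in untreated cells, lower positive values show inhibition; negative values down to -100 show cell death.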 Values without a mark were called inactive. The source made the active and inactive calls. How the source made its calls: active means growth percent below 10; inactive means the rest.
# How the values were obtained:
# Assay in all cases: NCI-60 one-dose screen, 48 h (100 = growth as untreated, 0 = no growth, -100 = all killed)
# [1] = test system: NCI-H23 lung; conditions: 10 µM unless noted
# [2] = test system: NCI-H322M lung; conditions: 10 µM unless noted
# [3] = test system: HOP-62 NSCLC; conditions: 10 µM unless noted
# [4] = test system: HOP-92 NSCLC; conditions: 10 µM unless noted
# [5] = test system: A549/ATCC NSCLC; conditions: 10 µM unless noted
# [6] = test system: 786-0 renal; conditions: 10 µM unless noted
# [7] = test system: COLO 205 colon; conditions: 10 µM unless noted
# [8] = test system: NCI-H522 lung; conditions: 10 µM
# [9] = test system: NCI-H460 lung; conditions: 10 µM unless noted
Compound,growth [1],growth [2] [%],growth [3],growth [4],growth [5],growth [6],growth [7],growth [8],growth [9]
COc1ccc(-n2c(SCc3cc(OC)c(OC)c(OC)c3)nc3ccc(C)cc3c2=O)c(OC)c1,17.8%,28,47.4%,22.7%,19%,29.6%,-4.21% (active),,
CC[Si](CC)(CC)OC1[C@@H](O[Si](CC)(CC)CC)[C@@H](CNC(=O)NC)O[C@H]1n1cnc2c(NC(=O)Nc3ccccc3)ncnc21 (some centres undefined),51.9%,96.3,95.9%,67.2%,68.5%,89.6%,99.1%,,
NC(=S)N/N=C1\c2ccccc2-c2c(F)c(F)c(F)c(F)c21,72.4%,93.5,75.6%,87%,87.5%,88.8%,,57.4%,
COc1c(O)c2c3c(c1OC)-c1ccccc1CC3N(S(=O)(=O)c1ccc(C)cc1)CC2 (centres undefined),41.2%,53,41.6%,59.8%,44.1%,75.8%,,19.9%,
Clc1cccc(Cl)c1Nc1ccc2nnc(-c3ccncc3)n2n1,95.8%,88.5,103%,,104%,104%,110%,-74.4% (active),
COc1cccc(Nc2nc(NCCO)c3ccccc3n2)c1,85.8%,86.4,93.1%,,68.3%,86%,108%,70.8%,
O=c1[nH]c(=S)[nH]c(=O)n1Cc1cccc2ccccc12,102%,114,106%,,99.7%,,120%,,97.6%
Cc1ccc(S(=O)(=O)N2C/C(=C\c3cc(F)cc(F)c3)C(=O)/C(=C/c3cc(F)cc(F)c3)C2)cc1,-21.6% (active),27,-60% (active),,27.6%,-85.6% (active),1.42% (active),,5.73% (active)
COc1cc(/C=C/C(=O)C(=Cc2ccc(F)c(F)c2)C(=O)/C=C/c2ccc(O)c(OC)c2)ccc1O,-24.6% (active),59.4,22.1%,,44.2%,40.8%,58.1%,,1.97% (active)
CCCCCn1c(=N)n(CC(O)COc2cccc(C)c2)c2ccccc21 (centres undefined),7.8% (active),14,17.9%,-10.9% (active),7.6% (active),32.6%,87.2%,,
CN1CCN(c2nc(-c3ccncc3)nc3sc4c(c23)CCCCCC4)CC1,73%,86.6,71%,,69%,,52.8%,,84.3%
Clc1ccc2c(c1)C[C@H]1C[C@@H](c3cccs3)N2O1,106%,99.7,,,98.2%,108%,112%,102%,104%
CCOc1ccc(-c2cnnn2-c2nonc2-n2cccc2)cc1,17.3%,,31.6%,25.4%,17.2%,37.3%,-75.2% (active),-55.9% (active),10.2%
CCOC(=O)c1c(Cl)c2c(n1Cc1cc(OC)cc(OC)c1)-c1oncc1CCC2,44.1%,55.7,39.7%,,28.1%,43%,-51.8% (active),28.9%,
CCOC(=O)n1cc(C2=C(c3cn(C)c4ccccc34)COC2=O)c2ccccc21,30%,47.4,,37.9%,22.6%,27.5%,-31.2% (active),,3.7% (active)
COc1cc(-c2nc3ccccc3o2)cc(CN2CCN(c3ccccc3)CC2)c1O,37.8%,,47.1%,81.8%,30.2%,90.2%,117%,58.4%,51%
Nc1cc(Br)c(-c2nnc(CCC(=O)c3nc4ccccc4[nH]3)o2)c(Br)c1,70.8%,,82.2%,26.3%,90.7%,85.8%,70.6%,24.6%,102%
O=S(=O)(Nc1ncccn1)c1ccc(Nc2ccc3nnc(-c4ccncc4)n3n2)cc1,99.6%,112,104%,,104%,103%,107%,113%,
COCCOC1=C(Cl)C(=O)c2ccccc2C1=O,29%,95.6,45.5%,,21.6%,81.8%,35.4%,,
CCOC(=O)c1cn2c3c(cc(F)cc3c1=O)C(CC)c1ccccc1C2 (centres undefined),103%,87.1,,95.6%,87.2%,93.2%,105%,78.7%,101%
Cc1nn2c(-c3nc4ccc(Cl)cc4[nH]3)c(-c3ccc(F)cc3)nc2s1,98.2%,,115%,91%,80.1%,93.8%,108%,99.9%,97.5%
